Test results from ChEMBL document CHEMBL3988442, “University of Dundee, Small-Polar-MMV Screening Library” (2021).
For some of these results: Results with a measured potency or affinity are listed apart.

Experiments:
Parameters in all cases: scale not given: direction of the effect not stated beside the values
[1] = target: Protein translocase subunit SecA (Escherichia coli (strain K12)) (UniProt P10408); experiment: Assay to Identify E. coli SecA ATPase Inhibitors; type: functional; conditions: 30 µM
[2] = target: T1, Ubiquitin-activating enzyme e1, putative (Leishmania donovani (strain BPK282A1)) (UniProt E9BSI1); experiment: Leishmania donovani Ubiquitin Activating Enzyme (LdE1); type: functional; conditions: 30 µM
T1 sequence (whole entry): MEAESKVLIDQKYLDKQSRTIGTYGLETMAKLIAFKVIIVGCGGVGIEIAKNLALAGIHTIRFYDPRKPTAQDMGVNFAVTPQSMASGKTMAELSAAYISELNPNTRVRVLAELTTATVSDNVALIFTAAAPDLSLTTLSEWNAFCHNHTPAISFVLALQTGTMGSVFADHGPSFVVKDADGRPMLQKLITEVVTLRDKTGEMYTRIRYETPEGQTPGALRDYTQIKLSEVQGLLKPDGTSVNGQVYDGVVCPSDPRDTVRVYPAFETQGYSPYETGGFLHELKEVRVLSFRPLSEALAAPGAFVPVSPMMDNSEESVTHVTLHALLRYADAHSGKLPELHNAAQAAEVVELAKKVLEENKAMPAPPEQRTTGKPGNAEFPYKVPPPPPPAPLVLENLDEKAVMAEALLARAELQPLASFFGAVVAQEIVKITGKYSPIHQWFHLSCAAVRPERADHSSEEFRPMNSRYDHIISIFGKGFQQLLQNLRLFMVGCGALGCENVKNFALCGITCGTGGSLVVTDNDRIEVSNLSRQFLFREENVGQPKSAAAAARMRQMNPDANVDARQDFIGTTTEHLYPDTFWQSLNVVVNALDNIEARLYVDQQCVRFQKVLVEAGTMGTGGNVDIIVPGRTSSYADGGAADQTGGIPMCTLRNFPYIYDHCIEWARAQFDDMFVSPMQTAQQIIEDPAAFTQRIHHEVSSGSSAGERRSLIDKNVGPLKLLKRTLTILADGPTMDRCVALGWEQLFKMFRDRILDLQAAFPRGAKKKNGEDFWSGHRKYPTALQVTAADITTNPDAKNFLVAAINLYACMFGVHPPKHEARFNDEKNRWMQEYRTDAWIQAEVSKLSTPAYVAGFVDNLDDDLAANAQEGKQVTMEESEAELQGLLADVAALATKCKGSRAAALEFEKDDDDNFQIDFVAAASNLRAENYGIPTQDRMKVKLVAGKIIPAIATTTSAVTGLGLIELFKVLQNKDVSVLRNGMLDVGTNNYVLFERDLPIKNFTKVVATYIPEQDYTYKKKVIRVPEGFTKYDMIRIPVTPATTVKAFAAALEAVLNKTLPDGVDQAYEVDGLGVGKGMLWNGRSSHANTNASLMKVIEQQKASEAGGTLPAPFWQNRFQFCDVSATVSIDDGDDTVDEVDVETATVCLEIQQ

[3] = target: T2, Aspartate--tRNA(Asp/Asn) ligase (Mycobacterium tuberculosis (strain ATCC 25618 / H37Rv)) (UniProt P9WFW3); experiment: Assay for Asp RNA synthetase-1 from Mycobacterium tuberculosis; type: functional; conditions: 30 µM; also: in the data most compounds retested in dose-response had high values
T2 sequence (whole entry): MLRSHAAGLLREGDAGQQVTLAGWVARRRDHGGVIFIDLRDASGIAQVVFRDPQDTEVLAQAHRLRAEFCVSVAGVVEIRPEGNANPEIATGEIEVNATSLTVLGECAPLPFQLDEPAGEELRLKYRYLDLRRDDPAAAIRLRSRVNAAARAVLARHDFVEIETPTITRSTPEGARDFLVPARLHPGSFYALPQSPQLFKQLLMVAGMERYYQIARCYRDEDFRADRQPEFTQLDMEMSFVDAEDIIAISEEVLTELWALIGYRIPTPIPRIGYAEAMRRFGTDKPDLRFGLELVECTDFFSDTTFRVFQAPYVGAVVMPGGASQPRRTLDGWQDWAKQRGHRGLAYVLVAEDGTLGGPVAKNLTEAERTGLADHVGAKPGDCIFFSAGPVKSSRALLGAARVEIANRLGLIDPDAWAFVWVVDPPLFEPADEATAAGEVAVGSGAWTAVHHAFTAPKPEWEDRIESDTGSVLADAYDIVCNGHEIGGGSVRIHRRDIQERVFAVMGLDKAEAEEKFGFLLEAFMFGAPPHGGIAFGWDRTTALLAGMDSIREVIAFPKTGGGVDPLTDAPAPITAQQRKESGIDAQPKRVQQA

[4] = target: Sialic acid-binding Ig-like lectin 9 (Homo sapiens) (UniProt Q9Y336); experiment: Hs-Siglec9 ALPHAscreen SOP 20170721; conditions: 10 µM
Trypanosoma cruzi = experiment: Trypanosoma cruzi phosphomannomutase and mannose-1-phosphate guanylyltransferase assay; type: functional; conditions: 10 µM
[5] = target: T3, Arginase-2, mitochondrial (Homo sapiens) (UniProt P78540); experiment: in vitro enzyme assay to detect the production of urea directly proportional to the activity of Arginase II; type: functional; conditions: 33.3 µM; also: in the data most compounds retested in dose-response had high values
T3 sequence (whole entry): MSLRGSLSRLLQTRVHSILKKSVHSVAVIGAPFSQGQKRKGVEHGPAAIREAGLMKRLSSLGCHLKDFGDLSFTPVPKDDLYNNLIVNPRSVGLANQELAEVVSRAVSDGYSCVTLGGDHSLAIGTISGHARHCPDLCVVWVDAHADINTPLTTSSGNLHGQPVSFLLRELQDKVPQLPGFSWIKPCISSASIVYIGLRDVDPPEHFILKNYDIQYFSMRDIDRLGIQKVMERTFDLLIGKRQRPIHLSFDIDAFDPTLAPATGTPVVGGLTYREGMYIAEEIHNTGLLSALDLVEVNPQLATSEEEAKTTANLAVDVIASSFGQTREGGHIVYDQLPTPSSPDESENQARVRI

[6] = target: T4, Proteasome subunit beta (Trypanosoma cruzi) (UniProt O96673); experiment: Trypanosoma cruzi proteasome chymotrypsin-like activity (TcProtChymo) assay.; also: in the data most compounds retested in dose-response had high values; type: functional; conditions: 9.37 µM
T4 sequence (whole entry): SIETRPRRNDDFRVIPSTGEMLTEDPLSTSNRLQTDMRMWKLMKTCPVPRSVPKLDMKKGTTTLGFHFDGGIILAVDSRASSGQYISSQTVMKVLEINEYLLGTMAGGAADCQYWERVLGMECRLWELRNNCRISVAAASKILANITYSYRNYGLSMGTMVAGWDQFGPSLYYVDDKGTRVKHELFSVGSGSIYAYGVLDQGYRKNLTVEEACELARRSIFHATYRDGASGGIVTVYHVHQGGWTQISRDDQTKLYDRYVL

Homo sapiens = organism: Homo sapiens; experiment: To identify inhibition of the IFN signalling (Jak-Stat) pathway via expression of an eGFP reporter gene under the control of an IFN-stimulated response element (ISRE) containing MxA promoter.; type: functional; conditions: 30 µM
[7] = target: Shiga toxin 2 (Escherichia coli O157:H7) (UniProt P09385+P09386); experiment: E. coli 0.157:H7 Shiga Toxin SOP - stx2 screening assay; type: functional; conditions: 30 µM
[8] = target: T5, Tyrosyl-tRNA synthetase, putative (Trypanosoma cruzi (strain CL Brener)) (UniProt Q4DSP6); experiment: Trypanosoma cruzi tyrosyl tRNA synthetase (TcYRS) _High Tyrosine SOP; type: functional; conditions: 30 µM; also: in the data most compounds retested in dose-response had high values
T5 sequence (whole entry): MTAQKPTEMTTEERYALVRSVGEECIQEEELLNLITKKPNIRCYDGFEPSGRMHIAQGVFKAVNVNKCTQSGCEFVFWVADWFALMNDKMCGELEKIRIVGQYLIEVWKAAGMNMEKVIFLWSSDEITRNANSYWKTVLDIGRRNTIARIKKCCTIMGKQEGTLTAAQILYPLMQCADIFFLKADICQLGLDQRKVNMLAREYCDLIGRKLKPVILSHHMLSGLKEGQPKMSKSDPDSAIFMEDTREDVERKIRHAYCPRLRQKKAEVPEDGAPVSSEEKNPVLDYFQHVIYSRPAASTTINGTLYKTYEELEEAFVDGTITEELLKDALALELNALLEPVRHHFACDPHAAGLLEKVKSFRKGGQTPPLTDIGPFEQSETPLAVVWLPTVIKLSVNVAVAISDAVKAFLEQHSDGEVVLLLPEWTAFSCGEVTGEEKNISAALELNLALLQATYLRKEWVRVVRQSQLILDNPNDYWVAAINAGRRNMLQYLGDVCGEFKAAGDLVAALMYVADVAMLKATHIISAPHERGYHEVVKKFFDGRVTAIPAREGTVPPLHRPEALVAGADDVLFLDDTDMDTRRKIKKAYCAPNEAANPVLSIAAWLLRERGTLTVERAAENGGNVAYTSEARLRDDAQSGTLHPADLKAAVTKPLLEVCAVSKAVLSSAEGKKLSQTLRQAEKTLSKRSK

[9] = target: T5, Tyrosyl-tRNA synthetase, putative (Trypanosoma cruzi (strain CL Brener)); experiment: Trypanosoma cruzi tyrosyl tRNA synthetase (TcYRS) SOP; type: functional; conditions: 30 µM
[10] = target: Chromo domain-containing protein 1 (Saccharomyces cerevisiae (strain ATCC 204508 / S288c) (Baker's yeast)) (UniProt P32657); experiment: ScCHD-1 Enzyme Inhibition Assay; type: functional; conditions: 30 µM; also: in the data most compounds retested in dose-response had high values
Chromo domain-containing protein 1 (Saccharomyces cerevisiae (strain ATCC 204508 / S288c) (Baker's yeast)), sequence (P32657 whole entry, the tested form may be a part): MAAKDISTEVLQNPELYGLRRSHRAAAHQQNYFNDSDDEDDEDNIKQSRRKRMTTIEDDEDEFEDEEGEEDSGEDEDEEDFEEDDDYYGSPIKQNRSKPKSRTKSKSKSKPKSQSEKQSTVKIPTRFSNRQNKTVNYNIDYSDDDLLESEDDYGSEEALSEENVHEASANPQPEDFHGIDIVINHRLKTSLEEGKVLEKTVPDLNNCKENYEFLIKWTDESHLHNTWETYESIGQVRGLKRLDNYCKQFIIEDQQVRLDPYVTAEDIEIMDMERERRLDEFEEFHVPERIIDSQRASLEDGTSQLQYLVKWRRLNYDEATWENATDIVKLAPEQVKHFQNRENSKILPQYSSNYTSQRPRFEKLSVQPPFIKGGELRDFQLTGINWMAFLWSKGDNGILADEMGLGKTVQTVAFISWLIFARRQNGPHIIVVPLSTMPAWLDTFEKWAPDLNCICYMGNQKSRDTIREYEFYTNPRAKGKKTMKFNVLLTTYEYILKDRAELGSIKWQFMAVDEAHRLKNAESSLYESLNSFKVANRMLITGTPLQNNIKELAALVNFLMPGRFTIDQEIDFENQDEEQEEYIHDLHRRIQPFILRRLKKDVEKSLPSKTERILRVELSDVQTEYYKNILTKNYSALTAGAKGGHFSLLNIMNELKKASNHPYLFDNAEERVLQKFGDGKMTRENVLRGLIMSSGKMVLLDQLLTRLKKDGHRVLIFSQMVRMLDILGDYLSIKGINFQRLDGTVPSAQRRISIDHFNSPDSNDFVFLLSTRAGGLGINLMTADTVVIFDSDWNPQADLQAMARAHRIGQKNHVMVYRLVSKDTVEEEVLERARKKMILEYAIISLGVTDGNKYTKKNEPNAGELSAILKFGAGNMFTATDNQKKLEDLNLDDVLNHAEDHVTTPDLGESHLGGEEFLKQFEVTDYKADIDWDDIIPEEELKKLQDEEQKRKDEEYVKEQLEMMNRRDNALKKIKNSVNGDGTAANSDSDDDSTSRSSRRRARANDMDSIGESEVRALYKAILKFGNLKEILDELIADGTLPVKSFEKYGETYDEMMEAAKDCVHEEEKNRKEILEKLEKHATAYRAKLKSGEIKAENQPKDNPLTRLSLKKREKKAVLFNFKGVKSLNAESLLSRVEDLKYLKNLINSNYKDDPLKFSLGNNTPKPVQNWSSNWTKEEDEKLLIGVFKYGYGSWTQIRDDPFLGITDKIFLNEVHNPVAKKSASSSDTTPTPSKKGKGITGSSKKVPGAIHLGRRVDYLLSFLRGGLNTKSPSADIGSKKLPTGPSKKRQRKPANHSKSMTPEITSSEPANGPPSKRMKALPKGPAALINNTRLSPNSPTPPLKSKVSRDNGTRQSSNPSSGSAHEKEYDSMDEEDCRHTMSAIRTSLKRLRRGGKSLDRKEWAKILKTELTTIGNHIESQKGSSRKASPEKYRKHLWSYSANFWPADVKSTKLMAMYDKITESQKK

Sialic acid-binding Ig-like lectin 9 (Homo sapiens), sequence (Q9Y336 whole entry): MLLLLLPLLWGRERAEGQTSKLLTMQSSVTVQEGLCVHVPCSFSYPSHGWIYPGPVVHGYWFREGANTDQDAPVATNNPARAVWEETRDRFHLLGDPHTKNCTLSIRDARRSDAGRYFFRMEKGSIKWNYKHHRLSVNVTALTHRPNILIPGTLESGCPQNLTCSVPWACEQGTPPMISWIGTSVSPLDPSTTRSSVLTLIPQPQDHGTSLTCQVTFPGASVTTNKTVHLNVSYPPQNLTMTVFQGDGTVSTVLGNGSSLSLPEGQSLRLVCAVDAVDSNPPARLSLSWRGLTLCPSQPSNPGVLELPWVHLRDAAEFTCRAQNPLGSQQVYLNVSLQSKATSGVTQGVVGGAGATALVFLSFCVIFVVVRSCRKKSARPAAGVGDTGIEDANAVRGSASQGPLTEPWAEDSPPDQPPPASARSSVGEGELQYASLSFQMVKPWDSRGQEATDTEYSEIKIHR
Protein translocase subunit SecA (Escherichia coli (strain K12)), sequence (P10408 whole entry): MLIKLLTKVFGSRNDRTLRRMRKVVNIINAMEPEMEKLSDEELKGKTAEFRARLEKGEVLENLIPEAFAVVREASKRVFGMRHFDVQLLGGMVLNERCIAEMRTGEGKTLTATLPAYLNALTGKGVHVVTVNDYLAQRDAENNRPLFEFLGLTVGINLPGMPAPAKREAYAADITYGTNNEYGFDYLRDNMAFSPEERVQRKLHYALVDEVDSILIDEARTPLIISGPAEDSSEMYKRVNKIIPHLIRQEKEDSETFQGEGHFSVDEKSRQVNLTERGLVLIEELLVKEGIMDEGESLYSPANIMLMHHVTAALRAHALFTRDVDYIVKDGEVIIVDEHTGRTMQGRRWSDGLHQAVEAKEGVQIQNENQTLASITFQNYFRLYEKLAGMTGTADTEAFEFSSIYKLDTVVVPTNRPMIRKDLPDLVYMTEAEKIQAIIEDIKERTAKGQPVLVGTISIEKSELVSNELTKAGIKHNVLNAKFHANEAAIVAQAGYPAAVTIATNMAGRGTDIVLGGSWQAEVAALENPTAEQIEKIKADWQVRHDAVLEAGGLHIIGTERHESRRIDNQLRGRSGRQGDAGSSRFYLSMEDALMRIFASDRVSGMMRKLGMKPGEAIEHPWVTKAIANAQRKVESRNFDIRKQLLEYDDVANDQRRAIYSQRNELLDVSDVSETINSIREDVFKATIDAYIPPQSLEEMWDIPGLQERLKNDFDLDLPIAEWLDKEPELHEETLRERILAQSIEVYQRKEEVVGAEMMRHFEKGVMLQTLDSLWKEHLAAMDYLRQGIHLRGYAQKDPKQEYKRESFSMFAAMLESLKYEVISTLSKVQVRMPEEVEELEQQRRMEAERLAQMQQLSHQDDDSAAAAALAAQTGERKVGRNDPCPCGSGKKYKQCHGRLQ

| SMILES | Percent Effect [1] | Percent Effect [2] | Percent Effect [3] | Percent Effect [4] | Percent Effect (Trypanosoma cruzi) | Percent Effect [5] | Percent Effect [6] | Percent Effect (Homo sapiens) | Percent Effect [7] | Percent Effect [8] | Percent Effect [9] | Percent Effect [10] |
| --- | --- | --- | --- | --- | --- | --- | --- | --- | --- | --- | --- | --- |
| O=C(Cc1c(F)cccc1F)N1CCN(CC(=O)N2CCCC2)CC1 | -1.5% | -1.3% | -5.83% | -2.19% | -0.938% | 4.57% | 22.1% | 12.9% | 16.1% | 4.83% | 10% | -6.7% |
| COCCN1C[C@@H]2CN(Cc3cccc(C)n3)C[C@@H]2C1=O | -2.33% | -1.3% | 1.39% | 0.23% | -24.2% | 2.28% | 16.1% | 1.2% | -2.04% | 7.73% | 12.5% | -8.2% |
| C[C@@H]1CN(Cc2ccsc2)C[C@]12CCN(Cc1cccnc1)C2=O | -4.41% | 1.3% | -1.62% | 1.42% | -1.69% | 1.37% | -4.03% | 25.2% | -6.36% | 0% | -10% | -0.115% |
| O=C1CO[C@@H]2CN(Cc3cccs3)C[C@H]2N1Cc1ccncc1 | -2.47% | 14.3% | 9.56% | -8.26% | -2.63% | 10.9% | 21.8% | -2.63% | -17.5% | 12.1% | 10.3% | 3.61% |
| Cc1cccc(CN2C(=O)C[C@H]3[C@@H]2CCN3Cc2ccccn2)n1 | 0.959% | 22.1% | 3.98% | -1.08% | -1.13% | -1.83% | 12.8% | -7.67% | -19.3% | -0.966% | 20% | -6.04% |
| CC(O)CN1CCN(C(=O)c2cnn(-c3ccccc3F)c2)CC1 (configuration not stated) | – | – | -2.52% | – | – | – | – | – | – | – | – | – |
| Cc1noc(C)c1CN1CCO[C@H]2CN(CC3CC3)C[C@H]21 | -4.84% | 11.7% | -1.48% | 9.57% | 4.58% | 3.24% | 18.4% | 2.94% | -2.75% | 8.95% | 20.5% | 12.9% |
| CCc1noc(C(C)N2CCNCC2)n1 (configuration not stated) | -5.07% | 5.33% | -11.9% | 0.232% | -0.602% | -2.22% | 13.3% | -0.55% | 6.76% | 2.63% | 2.56% | -9.82% |
| CCc1cnc(N2CC3(CCN(Cc4ccsc4)C3)C2)nc1 | -5.86% | 3.9% | 14.2% | -1.39% | -7.3% | 0% | 9.27% | 12.9% | -11% | 8.95% | 2.56% | -4.35% |
